# Source: PMC7862700, “An all-to-all approach to the identification of sequence-specific readers for epigenetic DNA modifications on cytosine”
# Experiments:
# Assay in all cases: DAPPL (digital affinity profiling via proximity ligation, sequencing); 10 mM Tris-HCl pH 7.5, 50 mM NaCl, 1 mM DTT, 4% glycerol, room temperature, 30 min; GST-TFs on glutathione beads, 16-mer random dsDNA library, 0.1% formaldehyde crosslink after washing; high values mean tight binding
# Settings in all cases: protein: recombinant; tags: N-terminal GST; dsDNA, one strand shown
# FLI1 = target: T1, FLI1 (Homo sapiens, UniProt Q01543 1-452)
# T1 sequence: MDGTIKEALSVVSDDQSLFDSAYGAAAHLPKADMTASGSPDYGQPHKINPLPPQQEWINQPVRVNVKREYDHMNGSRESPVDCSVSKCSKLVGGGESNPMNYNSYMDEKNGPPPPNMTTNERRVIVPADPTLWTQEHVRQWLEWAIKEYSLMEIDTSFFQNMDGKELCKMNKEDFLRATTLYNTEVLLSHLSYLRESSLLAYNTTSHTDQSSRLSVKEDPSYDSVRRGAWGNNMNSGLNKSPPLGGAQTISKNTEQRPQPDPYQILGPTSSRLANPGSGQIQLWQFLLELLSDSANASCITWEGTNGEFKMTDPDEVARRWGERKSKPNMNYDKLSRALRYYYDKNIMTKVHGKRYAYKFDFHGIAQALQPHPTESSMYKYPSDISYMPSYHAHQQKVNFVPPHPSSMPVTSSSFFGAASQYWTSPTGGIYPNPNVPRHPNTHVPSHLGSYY
# Summary of the method: (§1)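 A tag-only sample was pooled with DNA-barcoded human transcription factors that had been expressed in yeast as GST fusions and captured on glutathione beads. The pools were incubated for 30 min at room temperature with 200 nmole of a random double-stranded 16-mer DNA library in Tris/NaCl/DTT/glycerol buffer, then washed, crosslinked with 0.1% formaldehyde, proximity-ligated (BsaI/T4 ligase, 1 h, 37 °C), PCR-amplified and sequenced on an Illumina NextSeq500. Binding signal is each hexamer's read frequency for a factor divided by its frequency for the tag-only sample.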
# ELK1 = target: T2, ELK1 (Homo sapiens, UniProt P19419 1-428)
# T2 sequence: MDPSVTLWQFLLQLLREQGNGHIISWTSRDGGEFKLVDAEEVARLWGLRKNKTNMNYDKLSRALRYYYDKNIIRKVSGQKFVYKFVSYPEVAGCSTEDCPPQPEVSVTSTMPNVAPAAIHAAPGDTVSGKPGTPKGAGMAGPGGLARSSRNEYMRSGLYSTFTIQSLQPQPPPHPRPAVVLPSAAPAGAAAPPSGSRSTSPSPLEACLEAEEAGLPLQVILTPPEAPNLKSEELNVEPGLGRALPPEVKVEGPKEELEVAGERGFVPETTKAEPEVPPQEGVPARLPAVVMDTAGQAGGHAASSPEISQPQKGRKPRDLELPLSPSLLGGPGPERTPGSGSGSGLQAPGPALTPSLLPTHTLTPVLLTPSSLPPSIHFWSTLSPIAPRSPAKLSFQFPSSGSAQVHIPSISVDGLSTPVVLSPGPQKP
# Summary of the method: as §1
# GABPA = target: T3, GABPA (Homo sapiens, UniProt Q06546 1-454)
# T3 sequence: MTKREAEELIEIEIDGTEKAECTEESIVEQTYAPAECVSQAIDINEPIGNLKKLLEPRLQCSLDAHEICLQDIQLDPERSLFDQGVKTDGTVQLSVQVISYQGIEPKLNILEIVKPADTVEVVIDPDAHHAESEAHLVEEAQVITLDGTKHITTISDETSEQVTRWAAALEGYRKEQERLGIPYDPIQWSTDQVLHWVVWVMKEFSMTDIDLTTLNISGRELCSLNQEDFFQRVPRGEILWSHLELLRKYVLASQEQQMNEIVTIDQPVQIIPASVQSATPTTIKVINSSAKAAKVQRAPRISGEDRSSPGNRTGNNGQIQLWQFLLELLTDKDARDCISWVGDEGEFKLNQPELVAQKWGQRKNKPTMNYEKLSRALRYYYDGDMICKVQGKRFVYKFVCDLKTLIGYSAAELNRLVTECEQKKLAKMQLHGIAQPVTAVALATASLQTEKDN
# Summary of the method: as §1
# ERG = target: T4, ERG (Homo sapiens, UniProt P11308 1-479)
# T4 sequence: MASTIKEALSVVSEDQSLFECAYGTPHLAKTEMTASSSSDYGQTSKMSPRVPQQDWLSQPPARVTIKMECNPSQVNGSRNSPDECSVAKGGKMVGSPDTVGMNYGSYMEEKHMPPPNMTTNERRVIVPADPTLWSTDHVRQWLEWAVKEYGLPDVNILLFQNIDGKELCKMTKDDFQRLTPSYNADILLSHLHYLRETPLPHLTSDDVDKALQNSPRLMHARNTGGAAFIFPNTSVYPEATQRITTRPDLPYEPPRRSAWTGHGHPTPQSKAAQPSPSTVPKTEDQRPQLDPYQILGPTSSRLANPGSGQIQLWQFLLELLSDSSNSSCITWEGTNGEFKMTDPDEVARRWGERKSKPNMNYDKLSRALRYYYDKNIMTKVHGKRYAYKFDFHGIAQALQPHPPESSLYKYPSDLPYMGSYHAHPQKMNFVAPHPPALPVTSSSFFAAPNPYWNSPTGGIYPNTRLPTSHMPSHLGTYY
# Summary of the method: as §1
# ELF1 = ELF1 (Homo sapiens, UniProt P32519 1-619)
# Summary of the method: as §1
# EHF = target: T5, EHF (Homo sapiens, UniProt Q9NZC4 1-300)
# T5 sequence: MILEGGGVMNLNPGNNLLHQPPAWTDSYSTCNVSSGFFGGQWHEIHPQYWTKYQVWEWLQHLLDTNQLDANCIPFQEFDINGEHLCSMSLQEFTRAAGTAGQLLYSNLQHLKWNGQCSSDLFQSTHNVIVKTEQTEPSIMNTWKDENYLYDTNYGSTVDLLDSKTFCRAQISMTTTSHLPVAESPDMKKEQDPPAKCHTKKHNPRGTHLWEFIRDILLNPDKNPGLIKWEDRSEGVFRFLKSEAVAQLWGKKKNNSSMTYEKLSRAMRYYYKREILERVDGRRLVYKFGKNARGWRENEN
# Summary of the method: as §1
# SPI1 = SPI1 (Homo sapiens, UniProt P17947 1-270)
# Summary of the method: as §1
# SPIB = SPIB (Homo sapiens, UniProt Q01892 1-262)
# Summary of the method: as §1
# ELK3 = target: T6, ELK3 (Homo sapiens, UniProt P41970 1-407)
# T6 sequence: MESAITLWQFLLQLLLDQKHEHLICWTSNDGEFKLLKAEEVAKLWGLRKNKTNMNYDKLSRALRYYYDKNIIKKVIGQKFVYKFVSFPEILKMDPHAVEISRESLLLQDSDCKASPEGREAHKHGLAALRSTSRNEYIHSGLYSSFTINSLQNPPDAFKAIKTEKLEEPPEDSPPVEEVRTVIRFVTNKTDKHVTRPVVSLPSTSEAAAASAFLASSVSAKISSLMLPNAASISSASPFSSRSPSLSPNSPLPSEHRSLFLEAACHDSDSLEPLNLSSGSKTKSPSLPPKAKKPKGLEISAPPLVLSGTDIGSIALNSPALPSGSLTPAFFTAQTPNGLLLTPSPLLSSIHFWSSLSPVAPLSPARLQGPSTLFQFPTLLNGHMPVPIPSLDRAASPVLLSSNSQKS
# Summary of the method: as §1
# ELF1, sequence (P32519 whole entry): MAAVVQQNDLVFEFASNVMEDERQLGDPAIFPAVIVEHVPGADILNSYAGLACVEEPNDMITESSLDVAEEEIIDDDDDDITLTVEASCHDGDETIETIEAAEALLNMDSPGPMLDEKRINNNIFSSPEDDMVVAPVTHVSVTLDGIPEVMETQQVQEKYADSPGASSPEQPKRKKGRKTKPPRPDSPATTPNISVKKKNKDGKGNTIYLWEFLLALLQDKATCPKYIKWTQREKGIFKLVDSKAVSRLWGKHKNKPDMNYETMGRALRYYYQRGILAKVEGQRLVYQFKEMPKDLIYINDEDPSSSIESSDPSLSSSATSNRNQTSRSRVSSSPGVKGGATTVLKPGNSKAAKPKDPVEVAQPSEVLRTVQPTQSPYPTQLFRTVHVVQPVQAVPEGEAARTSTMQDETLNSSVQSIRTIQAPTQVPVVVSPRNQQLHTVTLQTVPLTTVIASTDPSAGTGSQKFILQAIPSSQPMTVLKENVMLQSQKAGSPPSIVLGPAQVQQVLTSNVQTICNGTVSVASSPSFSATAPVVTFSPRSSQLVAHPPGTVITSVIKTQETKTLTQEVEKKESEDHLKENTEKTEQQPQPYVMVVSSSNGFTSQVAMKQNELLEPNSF
# SPIB, sequence (Q01892 whole entry): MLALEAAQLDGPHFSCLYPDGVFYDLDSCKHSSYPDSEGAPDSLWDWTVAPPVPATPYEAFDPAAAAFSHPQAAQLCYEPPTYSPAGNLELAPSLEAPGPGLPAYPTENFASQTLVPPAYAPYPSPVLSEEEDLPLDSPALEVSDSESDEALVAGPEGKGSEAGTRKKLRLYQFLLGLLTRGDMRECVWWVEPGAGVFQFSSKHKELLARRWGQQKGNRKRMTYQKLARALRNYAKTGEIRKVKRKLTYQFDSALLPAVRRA
sequence,measurement,setting,value
ATTCGT,binding signal,FLI1,"1.24 fold enrichment (6-mer frequency, TF over GST control)"
same,binding signal,ELK1,"1.24 fold enrichment (6-mer frequency, TF over GST control)"
same,binding signal,GABPA,"1.05 fold enrichment (6-mer frequency, TF over GST control)"
same,binding signal,ERG,"1.15 fold enrichment (6-mer frequency, TF over GST control)"
same,binding signal,ELF1,"1.17 fold enrichment (6-mer frequency, TF over GST control)"
same,binding signal,EHF,"1.08 fold enrichment (6-mer frequency, TF over GST control)"
same,binding signal,SPI1,"1.11 fold enrichment (6-mer frequency, TF over GST control)"
same,binding signal,SPIB,"1.27 fold enrichment (6-mer frequency, TF over GST control)"
same,binding signal,ELK3,"1.08 fold enrichment (6-mer frequency, TF over GST control)"
